Shown are actives, neighbours in structure and some others; about 2.2% of the full set was active somewhere.
BaF3 tox: parental Ba/F3 cell viability inhibition, counter-screen for JAK2V617F inhibitor project, murine pro-B, CellTiter-Glo luminescence. CellTiter-Glo ATP luminescence. inhibition, % at 5.6 µM. actives 1.1% (n = 220,000). AID 1486, 2009;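 active = inhibition above a per-campaign cutoff, the mean inhibition of all tested compounds plus 3 SD, cut at about 27% in these data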;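 note: 0% = DMSO wells and 100% = JAK Inhibitor I control wells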
APP 5UTR inh: inhibitors of APP translation via 5'UTR reporter, primary screen, APP 5'UTR luciferase, SH-SY5Y cells; SH-SY5Y APP 5'UTR-luciferase reporter, luminescence; AID 1285, 2008; actives 0.82% (n = 190,000); inhibition, % at 2 µM;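 active = inhibition above a set limit, derived from the sample mean plus 3 SD, cut at about 45% in these data; inconclusive = one replicate passes the limit while the other fails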
aSyn UTR inh: MLPCN primary screen, SNCA 5' untranslated region; alpha-synuclein 5'UTR reporter, inhibitor activity; inhibition, % (tested at 7.5 µM); actives 0.82% (n = 300,000); in the data active = inhibition above about 60%; inconclusive = no clear call, values can overlap the other calls;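 note: H4 neuroglioblastoma cells stably carrying SNCA 5'UTR luciferase fusion; 0% = DMSO wells and 100% = positive control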
Ba/F3 V617F tox: reduced viability of JAK2V617F-dependent Ba/F3 cells, primary screen, JAK2V617F inhibitor project, cell-based, Ba/F3 EpoR-JAK2V617F, luminescence; ATP luminescence; inhibition, % at 5.6 µM; actives 1.1% (n = 220,000); AID 1446, 2008;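 active = inhibition above the campaign mean plus 3 SD over all tested compounds, cut at about 24% in these data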;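 note: cytokine-independent growth of Ba/F3 cells driven by EpoR plus mutant JAK2; 0% = DMSO-treated cells and 100% = JAK inhibitor I control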
IEC-6 tox: cytotoxicity in IEC-6 intestinal epithelial cells, primary screen, cytotoxicity control for KLF5 inhibitor project, cell-based, luminescence. IEC-6 cytotoxicity, luminescence viability. inhibition, % at 5 µM. actives 0.78% (n = 290,000). AID 1825, 2009; in the data active = inhibition above about 22%;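 note: 0% = plate median of test compound wells and 100% = cytotoxic reference compound wells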
KLF5 inh: KLF5 expression inhibitors, primary screen, DLD-1 cells, luminescence. DLD-1 KLF5 promoter-luciferase reporter. inhibition, % at 5 µM. actives 0.23% (n = 290,000). AID 1700, 2009;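 active = inhibition above a per-plate limit of that plate's mean compound inhibition plus 3 SD, cut at about 60% in these data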;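 note: 0% = DMSO wells and 100% = LY294002 at 200 µM; higher means less KLF5 promoter-driven luciferase light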
* = called active by the depositor; ? = inconclusive; . = no result given; ! = not active in a repeat.

SMILES	BaF3 tox	APP 5UTR inh	aSyn UTR inh	Ba/F3 V617F tox	IEC-6 tox	KLF5 inh
CN(C)C(Cc1ccccc1)C(=O)c1ccc(-c2ccccc2)cc1 (centres undefined)	6	.	-31	1	0	-15
O=Cc1cn(Cc2ccc(F)cc2)c2ccccc12	3	6	71*	0	-2	-23
COc1ccc(C(C)=O)cc1CC(C(=O)c1ccc(C)c(C)c1)N(C)C (centres undefined)	3	12	8	-4	2	1
O=Cc1cn(Cc2ccc([N+](=O)[O-])cc2)c2ccccc12	0	15	72*	0	0	0
O=C(C(=O)N1CCOCC1)c1cn(Cc2ccccc2)c2ccccc12	3	10	30	-2	3	-17
CC(=NCc1ccc(F)cc1)c1c(O)n(C)c(=O)n(C)c1=O	31*	11	39	35*	7	43
CCCCCn1c(=O)c(C(=O)NCc2ccncc2)c(O)c2ccccc21	2	16	65*	-2	0	-9
O=C(CCn1nc(-c2ccc(Cl)cc2)ccc1=O)N1CCC2(CC1)OCCO2	12	-13	16	1	-8	-1
Cc1cc(C)cc(N2C(=O)NC(=O)/C(=C\C=C\c3ccco3)C2=O)c1	5	46*	-116	1	-6	-17
CCCCCCn1c(=O)c(C(=O)Nc2ncccc2O)c(O)c2ccccc21	.	.	92*	.	1	45
CN1CCC(N(C)c2nc(-c3ccc([N+](=O)[O-])cc3)nc3ccccc23)CC1	21	5	75*	4	16	-6
CCC(=Nc1ccc(OC)cc1OC)c1c(O)[nH]c(=O)[nH]c1=O	7	-15	28	3	-2	-12
CN1C2CCC1CC(OC(=O)c1ccc(Cl)cc1)(C(=O)O)C2 (centres undefined)	6	-6	-6	1	3	-10
O=c1[nH]sc2cc(F)ccc12	-1	6	-38	28*	1	-10
Cc1ccc(-c2nc3ccccc3c(=O)n2-c2ncccc2C)cc1	95*	20	24	2	5	-17
Cc1ccc(S(=O)(=O)NC(CC(=O)N2CCC3(CC2)OCCO3)c2ccco2)cc1 (centres undefined)	0	9	-2	-1	-5	-11
C=CCN1C(=O)NC(=O)/C(=C/c2ccc(N(C)C)c(Br)c2)C1=O	7	-11	4	3	6	-13
CCOc1ccc(Cl)cc1CNCCc1ccccc1F	63*	.	-1	29*	0	-31
CC(C)OCC(O)CN1CC2C[C@@H](C1)Cn1c2cccc1=O (some centres undefined)	.	.	-4	.	-2	-38
O=C(Cn1cnc2ccccc2c1=O)NCCC(=O)N1CCC2(CC1)OCCO2	6	0	-19	-3	-4	-29
COc1cc2c(cc1OC)-c1c(OC)c(OC)c(OC)c3ccnc(c13)C2=O	10	26	104*	10	15	11
CCOc1cccc(=NC2CCCCC2)c2c(C)n(C)c(C)c12	65*	.	31	73*	3	-11
O=C1NC(=O)C2(Cc3cc([N+](=O)[O-])ccc3N3CCN(C(=O)c4ccccc4)CC32)C(=O)N1 (centres undefined)	.	.	1	.	4	-2
Cn1nc(-c2ccc(OCC(=O)N3CCN(Cc4ccccc4)CC3)cc2)c2ccccc2c1=O	39*!	-17	1	1	5	-46
O=C(COc1ccc2ccc(=O)oc2c1)N1C[C@H]2C[C@@H](C1)c1cccc(=O)n1C2	.	.	-10	.	-1	-8
SMILES	BaF3 tox	APP 5UTR inh	aSyn UTR inh	Ba/F3 V617F tox	IEC-6 tox	KLF5 inh
Cc1cccc(CNCCc2ccccc2)n1	5	5	-12	0	4	5
CN(C)CCOC(=O)c1cn(Cc2ccccc2)c2ccccc12	11	1	5	-3	0	-14
CN1CCN(Cc2nc3ccccc3n2C)CC1	3	-7	-19	-2	-4	-14
Cc1cc(C(=O)N=Nc2c(O)n(C)c3ccccc23)c(C)o1	0	-76	-180	-2	-2	10
COc1ccc(CC2(CCc3ccncc3)C(=O)NC(=O)NC2=O)c(OC)c1	5	5	2	3	5	-3
Cc1ccccc1-n1c(O)c(/C=C2/C(c3ccccc3)=Nc3ccccc32)c(=O)[nH]c1=O	69*	62*	-43	78*	78*	44
Cc1nc2cc(-c3ccc(Cl)cc3)nn2c(C)c1CCC(=O)N1CCC2(CC1)OCCO2	4	50*	.	0	0	-21
Cn1c(NN=O)nc2ccccc21	4	75*	?	0	10	-37
O=P(O)(Oc1ccccc1)OC(c1ccccc1)C(F)(F)C(F)(F)F (centres undefined)	8	5	9	1	9	0
COc1ccc(C(=O)C(Cc2ccccc2)N(C)C)cc1 (centres undefined)	36*	-7	-21	35*	0	-20
COc1ccc(C(C)=O)cc1CC(C(=O)c1ccc(F)cc1)N(C)C (centres undefined)	40*	-5	-3	1	-4	-18
Cc1ccc(Cn2cc(C=O)c3ccccc32)cc1	.	.	48	.	-2	1
CC(C)N1CC=C(c2c[nH]c3ccccc23)CC1	65*	3	0	87*	-4	-3
Cc1cccnc1-n1c(-c2ccccc2)nc2ccccc2c1=O	6	2	-1	1	-3	-41
CCCCCCn1c(=O)c(C(=O)Nc2cnccn2)c(O)c2ccccc21	2	15	67*	1	4	2
CC(NC1CCCCC1)C(O)C12CC3CC(CC(C3)C1)C2 (centres undefined)	2	6	-27	-1	-3	-22
O=C(Cn1cnc2ccccc2c1=O)NCC(=O)N1CCC2(CC1)OCCO2	37*	-5	-6	0	0	-19
C=CCn1c(O)c(C(CC)=NCCc2c[nH]c3ccccc23)c(=O)[nH]c1=O	0	.	12	-3	-4	-36
Cc1ccc(C(C)C)c(OCC(=O)N2CCN(Cc3nc4cc([N+](=O)[O-])ccc4n3C)CC2)c1	9	-14	41	5	-1	-9
COc1ccc(CCNCc2ccccc2F)cc1OC	2	37	-7	-4	1	-38
CCCCCn1c(=O)c(C(=O)Nc2ccccn2)c(O)c2ccccc21	.	.	65*	.	-1	-34
Cn1cccc1CN1CCN(C(=O)COc2ccccc2)CC1	1	-12	-10	-4	-6	-14
CCC(=Nc1cc(OC)ccc1OC)c1c(O)[nH]c(=O)[nH]c1=O	-1	0	71*	-3	-3	-30

High-throughput results (PubChem BioAssay)
